{"source": "ChEMBL document CHEMBL4513216", "about": "“Probing the Open Global Health Chemical Diversity Library for Multistage-Active Starting Points for Next-Generation Antimalarials” (ACS Infect Dis, 2020)", "note": "About 8,600 (12%) of roughly 69,000 compounds showed an effect of 50% or more. For the sample, strong results were picked, then their nearest neighbours and some compounds at random."}
{"test_system": "Plasmodium berghei", "experiment": "Screen against P. berghei liver stage (PbLuc), transformed with Luciferase, at 10uM", "assay_type": "functional, HepG2", "conditions": "tested at 10 uM", "units": {"INHIBITION": "%"}}
{"smiles": "O=C(Nc1cnccn1)[C@@H]1C[C@H]2OCC[C@H]2N(c2ncc(F)cn2)C1", "INHIBITION": 0.923}
{"smiles": "Cn1nccc1C(=O)N1C[C@@H]2CC[C@H](Oc3cccc(F)c3)[C@@H]2C1", "INHIBITION": 25.6}
{"smiles": "CN(Cc1ccccc1F)Cc1cc2c(cc1Br)OCCO2", "INHIBITION": 76.2}
{"smiles": "CCOCC(=O)NCC(Cc1cccc(F)c1)N1CCCCC1=O", "note": "(stereo not drawn)", "INHIBITION": 54.1}
{"smiles": "COc1cccc(Oc2nc(C)c(C(=O)O)s2)c1OC", "INHIBITION": 45.5}
{"smiles": "NC(=O)C1CCN(C(=O)NCCNc2ccccn2)CC1", "INHIBITION": 21.9}
{"smiles": "CC(=O)NCC1(COc2cnccn2)C[C@@H](O)[C@@H](O)C1", "note": "(stereo partly drawn)", "INHIBITION": -3.52}
{"smiles": "O=C(CC1CC1)N[C@@H]1CN(Cc2ccco2)C[C@@H]2CCCO[C@@H]21", "INHIBITION": -2.17}
{"smiles": "COCc1nc(CN2CC(Cc3ccccc3)CC2=O)no1", "note": "(stereo not drawn)", "INHIBITION": -37.2}
{"smiles": "O=C(O)c1cc(C=Cc2ccc3ccccc3c2)ncn1", "INHIBITION": -57}
{"smiles": "Cc1noc(C)c1CN1CC[C@H]2OCC[C@@]2(C(=O)NC2CCCC2)C1", "INHIBITION": 17.1}
{"smiles": "CCOCC1c2c(ncn2C)CCN1C(=O)c1cscn1", "note": "(stereo not drawn)", "INHIBITION": 60.2}
{"smiles": "O=C(NC1CCN(CC2CC2)C1)N1CCC(OC2CCCCC2)CC1", "note": "(stereo not drawn)", "INHIBITION": 74}
{"smiles": "O=C(Cc1ccccc1F)N1CCN(C(=O)c2cccc(F)c2)CC1", "INHIBITION": 27.6}
{"smiles": "CN(Cc1cccs1)C(=O)CN1CCOC(Cn2cncn2)C1", "note": "(stereo not drawn)", "INHIBITION": 62.6}
{"smiles": "NC(=O)CN1CCCN(C(=O)Cc2ccc3ccccc3c2)CC1", "INHIBITION": -9.98}
{"smiles": "CC(=O)N1CCCN(CCCc2ccccc2)CC1", "INHIBITION": 15.2}
{"smiles": "O=C(CCC(=O)N1CCNC(=O)C1c1cccc(F)c1)NC1CCCC1", "note": "(stereo not drawn)", "INHIBITION": 55.5}
{"smiles": "Cc1n[nH]c(C2CN(C(=O)c3cc(C4CC4)on3)CCO2)n1", "note": "(stereo not drawn)", "INHIBITION": 49.2}
{"smiles": "COc1cccc(-c2cc(C(=O)NCCCC(F)(F)F)[nH]n2)c1", "INHIBITION": -16}
{"smiles": "Cn1nc(CNC(=O)C2CCC2)cc1C1CC1", "INHIBITION": -34.5}
{"smiles": "COC(=O)[C@H]1C[C@@H](O)CCN1S(=O)(=O)c1cc(C)c(Cl)cc1C", "INHIBITION": 60.2}
{"smiles": "O=C(c1ccc(-c2cccc3c2CCNC3)o1)N1CCOCC1", "INHIBITION": 39.1}
{"smiles": "COCc1cn(CC2CCN(Cc3nc(C)c[nH]3)CC2)nn1", "INHIBITION": -7.85}
{"smiles": "CCCNC(c1cccnc1)c1ccc(F)cc1F", "note": "(stereo not drawn)", "INHIBITION": 12.9}
{"smiles": "Cc1cc2n(n1)CC(CNCc1ccc(-n3cccn3)cc1)CN2", "note": "(stereo not drawn)", "INHIBITION": 6.35}
{"smiles": "O=C(Cn1cccn1)NCC1(c2ccccc2)CC1", "INHIBITION": -8.3}
{"smiles": "COc1ccc(CN(CCC#N)CCN2CCOCC2)c(OC)c1", "INHIBITION": 31.9}
{"smiles": "CC(c1ccncn1)N(C)Cc1cc2cc3c(cc2[nH]c1=O)OCO3", "note": "(stereo not drawn)", "INHIBITION": 58.7}
{"smiles": "Cn1ccnc1CN1CCN(CC(O)c2ccc(F)cc2)CC1", "note": "(stereo not drawn)", "INHIBITION": -18}
{"smiles": "Cc1ccc(S(=O)(=O)Nc2cnn(C3CCOCC3)c2)cc1C", "INHIBITION": -52.5}
{"smiles": "Cc1nc(C)n(CC2CCCN(c3ncnc4sccc34)C2)n1", "note": "(stereo not drawn)", "INHIBITION": 72.9}
{"smiles": "COc1nn(C)c2c1CCCN(C(=O)c1ccc(C)c(F)c1)C2", "INHIBITION": -8.94}
{"smiles": "O=C(NCC1CC1)C1CCC2(CCN(C(=O)c3ccccn3)CC2)O1", "note": "(stereo not drawn)", "INHIBITION": -3.44}
{"smiles": "CN1CC2(CCCN(c3nc(N)nc4c3CCCC4)C2)OC1=O", "note": "(stereo not drawn)", "INHIBITION": 45.6}
{"smiles": "CN(C)[C@@H]1CN(C(=O)c2cc3ccc(F)cc3[nH]2)C[C@H]1O", "INHIBITION": 18.15}
{"smiles": "Cc1[nH]nc(CCC(=O)N2C[C@@H]3CC[C@H]2CN(C(=O)N(C)C)C3)c1C", "INHIBITION": 45.4}
{"smiles": "CNc1ncc(C(=O)N2CCOC(C(=O)Nc3ccccc3)C2)cn1", "note": "(stereo not drawn)", "INHIBITION": -8.58}
{"smiles": "CCN(Cc1noc(C)n1)C(=O)CCn1c(C)cc2ccccc21", "INHIBITION": 58.5}
{"smiles": "CCS(=O)(=O)N1C[C@@H](Oc2ccccn2)[C@H]2OCCC[C@H]21", "INHIBITION": -14.4}
{"smiles": "Cc1ccnc(C2CN(Cc3cnn(-c4ccccc4C(=O)O)c3)C2)n1", "INHIBITION": 14.5375}
{"smiles": "N#Cc1ccc(C2CC(=O)Nc3c(C(=O)O)nsc32)cc1", "note": "(stereo not drawn)", "INHIBITION": -38.7}
{"smiles": "CCn1ncc2c1C(COC)N(C(=O)Cc1cccs1)CC2", "note": "(stereo not drawn)", "INHIBITION": 25.8}
{"smiles": "Cc1csc(C(C#N)C(=O)NCc2ccccc2)n1", "note": "(stereo not drawn)", "INHIBITION": 52.6}
{"smiles": "Cc1c(C(=O)NCC2CCCO2)nnn1-c1cccc2c1CCN(C)C2", "note": "(stereo not drawn)", "INHIBITION": 29.2}
{"smiles": "CC(C)CN(c1cn[nH]c1)S(=O)(=O)c1cccc(C#N)c1", "INHIBITION": 10.8}
{"smiles": "COCCN1CCn2cc(CNC(=O)C3CCC3)nc2C1", "INHIBITION": -10.3}
{"smiles": "O=C(NCc1nc(NC2CCCC2)c2cc(Cl)ccc2n1)c1cscn1", "INHIBITION": 54.6}
{"smiles": "Cc1cc(=O)n(C)cc1NC(=O)Cc1cccc(F)c1", "INHIBITION": 25.1}
{"smiles": "Cc1cccc(C2(C(=O)NCC3CN(C)CCO3)CC2)c1", "note": "(stereo not drawn)", "INHIBITION": 19.8}
{"smiles": "Cc1nn(-c2ccccc2)nc1C(=O)NCC(c1ccco1)N(C)C", "note": "(stereo not drawn)", "INHIBITION": 8.48}
{"smiles": "CN(C)C(=O)CN1CCc2ncnc(NC3CCC3)c2CC1", "INHIBITION": 72.9}
{"smiles": "CCn1ccnc1CN1CCN(CC(=O)NC(=O)NC2CC2)CC1", "INHIBITION": -3.95}
{"smiles": "O=C(C1CCCC1)N1CC2(CCNC2)OCc2ccccc21", "note": "(stereo not drawn)", "INHIBITION": 11}
{"smiles": "Cc1cc(C)c2cc(CNCc3ccco3)c3nn(C)c(=O)n3c2c1", "INHIBITION": 60.4}
{"smiles": "c1coc(CN2CCOC3(COCCN(Cc4ccncc4)C3)C2)c1", "note": "(stereo not drawn)", "INHIBITION": 31.7}
{"smiles": "CCCn1nnnc1COc1cc(OC)ccc1C(=O)OC", "INHIBITION": 18.4}
{"smiles": "CC(C)NC(=O)N1CCN(C(=O)C(C)C)CC2(CC(=O)N(C)C2)C1", "note": "(stereo not drawn)", "INHIBITION": 22.2}
{"smiles": "CNS(=O)(=O)c1cccc(C(C)NCc2cccc(O)c2)c1", "note": "(stereo not drawn)", "INHIBITION": 50.8}
{"smiles": "Cc1nc(CN2C[C@@H]3CN(C(=O)C4CC4)C[C@@H]3C2=O)cs1", "INHIBITION": 42.6}
{"smiles": "COc1ccc(CN2CCC3(CC2)CN(c2ccccn2)CCO3)cc1", "INHIBITION": 26.4}
{"smiles": "CC(C)(C)CN(CCC#N)C(=O)c1cccc(CN2CCCC2)c1", "INHIBITION": -38.2}
{"smiles": "CCCN1CCN(C(=O)c2cccc(C)n2)[C@H]2CS(=O)(=O)C[C@H]21", "INHIBITION": 21.2}
{"smiles": "COCC1CC2(CCN(CC3CC3)CC2)CN1c1ncccn1", "note": "(stereo not drawn)", "INHIBITION": 18.2}
{"smiles": "Cn1nnnc1SCCC(=O)NCC1Cc2ccccc2O1", "note": "(stereo not drawn)", "INHIBITION": -0.554}
{"smiles": "CNc1cc(CCNC(=O)CC(C)C)nc(-c2ccccn2)n1", "INHIBITION": -27.4}
{"smiles": "Cn1cc(C(=O)N2CCN(Cc3ccsc3)CC2)cn1", "INHIBITION": -2.825}
{"smiles": "CCCN1CCCN(C(=O)c2ccc(Oc3cccnc3)cc2)CC1", "INHIBITION": 61}
{"smiles": "CC(C)Oc1ncc(C(=O)N2CCC(N(C)C)CC2)cc1Cl", "INHIBITION": 26.6}
{"smiles": "Cc1ccccc1C(C(=O)NCc1nc(-c2ncccn2)no1)N(C)C", "note": "(stereo not drawn)", "INHIBITION": -24.9}
{"smiles": "NC(=O)CN1CC2(CCC1=O)CCN(Cc1ccc(F)cc1Cl)CC2", "INHIBITION": 31.7}
{"smiles": "Cc1c(C(N)=O)sc2nc(C(F)(F)F)ccc12", "INHIBITION": 54.5}
{"smiles": "Cn1ccnc1CN1C(=O)CO[C@H]2CN(CCCc3ccccc3)C[C@H]21", "INHIBITION": 27.5}
